# CCT chaperon mod: changes cytosolic chaperonin activity | purified chaperonin ATPase assay, HTRF ADP detection, 30 min | activity change, % (test concentration not listed), hits read low | 360,000 compounds, 0.3% hits; in the data active = activity change below about -30%; also: % is scaled to controls: 0 for no effect and ±100 for the full control effect
#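 First, chaperonin was dispensed at 40 nM or 20 nM final depending on batch activity. Next, compounds were pinned at 76 uM and ATP added at 10 uM. After 30 min at 37 °C, ADP detection reagents ran 30 min at ambient temperature.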
# TCR act: activates T cell receptor signaling; primary human leukocytes, anti-CD3, IL-2 HTRF, 48 h; Potency, µM (series often up to 9.22 µM), for inactives: at the top dose activation of IL-2 secretion, hits mostly activators; 330,000 tested, under 10 active; AID 504894; also: % of control where 0% means no effect
#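 1) Mix primary human leukocytes, a-CD3 beads and compound. 2) Incubate 48 hr. 3) Add HTRF IL-2 reagents (a-IL-2-K, a-IL-2-d2).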
# A549 tox: counter-screen for Nrf2 inhibitors: cytotoxicity in A549 cells; A549 ARE-Fluc cells, CellTiter-Fluor viability, 18-24 h; Potency, µM (doses to about 46 µM), for inactives: at the highest dose activity change, negative = cytotoxicity, hits mostly inhibitors; 390,000 compounds, 0.16% hits; also: potency is read from the fitted curve at half-maximal effect; % is scaled to controls: 0 for no effect and ±100 for the full control effect
#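 A549 ARE_Fluc cells in 5% FBS OPTI-MEM were exposed to compounds in concentration-response for 18-24 h at 37 deg C. Viability was read by CellTiter-Fluor fluorescence (Ex 405/Em 525) after 30 min, before the luciferase read.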
# Nrf2 block: blocks Nrf2 signaling | A549 ARE-Fluc reporter, luciferase luminescence, 18-24 h | Potency, µM (doses to about 46 µM), inactives show at the highest dose activity change, negative = inhibition, usual class: inhibitors | 360,000 compounds, 2.1% hits | AID 504444; also: potency is read from the fitted curve at half-maximal effect; % is scaled to controls: 0 for no effect and ±100 for the full control effect; nearly all actives have a fitted effect of over 60% in size
#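 Quantitative HTS in A549 cells stably bearing an antioxidant response element-firefly luciferase construct. Inhibition of Nrf2-driven transcription was scored by luminescence after 18-24 h of compound exposure at 37 °C.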
# A-T KAP1 phos: candidate therapy for ataxia-telangiectasia. F2112 A-T fibroblasts, KAP-1 phosphorylation AlphaLISA; neocarzinostatin DNA damage 30 min before lysis. Potency, µM (titrated, usually from 57.5 µM), for the others: at the highest dose activation, most hits filed as activators. 320,000 compounds, 0.19% hits. AID 485349; also: potency is read from the fitted curve at half-maximal effect; % of control where 0% means no effect; nearly all actives have a fitted effect of over 45% in size
#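 hTERT-immortalized A-T patient fibroblasts (F2112), 500 cells/well in OPTI-MEM, 1% FBS, got compounds for 60 min, then NCS for 30 min at 37C. Lysates were then assayed for phospho-KAP-1 by AlphaLISA (anti-pKAP1 donor, anti-KAP1 acceptor beads), 6 hr at 25C.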
# Nrf2 activator: Nrf2 pathway activation; AREc32 ARE-luciferase reporter (MCF7-derived line), luminescence, 24 h; Potency, µM (top dose mostly 46.1 µM), for inactives: at the highest dose activation, usual class: activators; 410,000 compounds, 0.31% hits; also: potency is read from the fitted curve at half-maximal effect; % of control where 0% means no effect; nearly all actives have a fitted effect of over 65% in size
#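 Luminescent ARE reporter assay in AREc32_Fluc cells: overnight plating at 37 deg C, 24 hr compound incubation, Steady-Glo added, 30 min RT before reading.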
# Active calls of the source: *; ? = inconclusive; nt = no result shown; [ ] = dose if it differs, or a comment. An excerpt weighted towards active compounds, which were near 2.6% of everything screened. Unless noted, calls follow the shape of the dose curve; as a rule, active = well fitted curve in the direction sought with a large enough effect; inconclusive = small, poorly fitted or top-dose-only effect, or another doubt; inactive = no such curve, though single readings can be large; an effect the other way counts as inactive or inconclusive.
SMILES,CCT chaperon mod,TCR act,A549 tox,Nrf2 block,A-T KAP1 phos,Nrf2 activator
Cc1ccc(S(=O)(=O)N2CCN(CC(=O)Nc3ccc(N4CCOCC4)cc3)CC2)cc1C,-3,0%[46.1 µM],1%,-3%,-4%,0%
COc1ccc(-c2cc(=O)c3c(OC)c(OC)c(OC)c(OC)c3o2)cc1OC,-1,8%,?,2%,-3%,9%
Cc1ccc(N[S+](=O)([O-])c2cc3c(cc2CCc2ccccc2)NC(=O)CO3)cc1C,nt,nt,-3%,-1%,nt,nt
CCOC(=O)CN(C(=O)CN1CCC(n2nnc3cc(C)ccc32)CC1)c1ccccc1,-1,5%,8%,12%,0%,-1%
O=C(CC1SC(N2CCCC2)=NC1=O)Nc1ccc(C(=O)Nc2ncccc2O)cc1 (stereo not given),2,4%,-1%,14%,-1%,16µM*
CCc1ccc(CNC(=O)c2nn(-c3ccc(OC)c(Cl)c3)c(=O)c3c2c2ccccc2n3C)cc1,nt,nt,8%,7%,nt,-1%
N#C/C(=C(/O)c1ccco1)c1nc2ccccc2[nH]1,-2,-2%,10%,?,4%,6.3µM*
Cc1ccc2nc(NC(=S)NC(=O)c3ccco3)sc2c1,-3,6%,-3%,?,15%,?
O=C(c1ccc(CSc2nc3ccncc3[nH]2)cc1)N1CCN(c2cccc(Cl)c2)CC1,0,-12%,-26%,21µM*,0%,-3%
CCN(C(=O)COC(=O)c1cccnc1Nc1cccc(C(F)(F)F)c1)C1CCS(=O)(=O)C1 (stereo not given),-1,-3%[46.1 µM],2%,5%,nt,11µM*
O=C(NCCCN1CCN(c2ccccc2F)CC1)c1nnc(Cc2ccc(Cl)cc2Cl)o1,nt,nt,-15%,18µM*,nt,4%
C=CCn1c(SCC(=O)Nc2sccc2C(N)=O)nc2ccccc2c1=O,-3,-3%,-25%,26µM*,2%,1%
COc1ccc(-c2c([C@H]3[C@H]4C=CC[C@@H](C)[C@@H]4C(=O)N3Cc3ccccc3)ccc3ccccc23)cc1,-1,-7%,-12%,?,10%,7%
CCC1C(=NO)C(CC)C(c2ccccc2)NC1c1ccccc1 (stereo not given),-2,-2%,-6%,?,9%,4%
N#C/C(=C\c1ccccc1[N+](=O)[O-])C(=O)NCc1ccccc1,3,-13%,9%,6%,10%,7%
COc1ccc(C(=O)Sc2ccc(C)cc2)cc1OC,-1,2%,-14%,-16%,24%,?
COc1ccccc1-c1c(C#N)c(N)nc2c1CCc1ccccc1-2,-2,4%[46.1 µM],7%,-16%,22µM*,6%
N#Cc1ccc(OCC(=O)OCC(=O)c2ccccc2)cc1,-33*,-2%[46.1 µM],2%,3%,10%,0%
COc1ccccc1CC(=O)Nc1nc(-c2ccc(F)c(F)c2)cs1,0,-10%,-4%,23µM*,4%,4%
CNc1snc(C)c1C(=O)OC(C)C(=O)c1ccc(F)cc1 (stereo not given),-3,0%,-5%,21µM*,-11%,0%
C=CCSc1nccc(-c2cc(Cl)sc2Cl)n1,0,5%,6%,4%,nt,10µM*
O=C(NC1CCCCC1)c1ccc(CSc2nc3cccnc3n2Cc2ccc(F)cc2)cc1,nt,nt,0%,24%,nt,0%
c1nc(NCC2CCCO2)c2[nH]cnc2n1 (stereo not given),-2,8%,-15%,nt,nt,0%
O=C1NC[C@@H](Cc2cccc3ccccc23)N(CC2(c3ccccc3)CC2)C1=O,2,0%,?,21µM*,0%,4%
N#CC(c1cccc(Cl)c1)c1ccc2c(C(F)(F)F)cc(C(F)(F)F)nc2n1 (stereo not given),-5,2%,6.5µM*,nt,nt,16%
SMILES,CCT chaperon mod,TCR act,A549 tox,Nrf2 block,A-T KAP1 phos,Nrf2 activator
COc1ccc(-c2noc(-c3ccc(N4CCOCC4)c([N+](=O)[O-])c3)n2)cc1OC,nt,nt,-4%,-6%,nt,-1%
COc1ccccc1N(C)S(=O)(=O)c1ccc(C(=O)Nc2ccc3nc(C)sc3c2)cc1,1,4%[46.1 µM],-12%,18µM*,9%,0%[9.22 µM]
CCCCCNC(=O)c1cc2c(=O)n3ccccc3nc2n1C,nt,nt,-3%,18µM*,nt,4%
CN(C(=O)c1cccc(NC(=O)Cc2cccc([N+](=O)[O-])c2)c1)C1CCC1,0,3%,0%,?,6%,5%
COc1cc(/C=C2\CCc3ccccc3C2=O)cc(OC)c1OC,1,0%[46.1 µM],5%,-28%,7%,?
CN(C)/C=C/c1oc2ccc(O)cc2c1[N+](=O)[O-],-1,3%,16µM*,?,-4%,7%
CCCCn1c(SCC(=O)Nc2nnc(CC)s2)nc2c1c(=O)n(C)c(=O)n2C,3,nt,-3%,8.2µM*,-8%,0%
Cc1ccccc1-n1nc2c(c1NC(=O)C(C)(C)C)CS(=O)(=O)C2,-43*,-27%,0%,0%,-3%,0%
COc1ccc(NC(=O)C23CC4CC(C2)CC(c2ccc(C)cc2)(C4)C3)cc1,0,0%[46.1 µM],-18%,16µM*,10%,4%
O=C(Nc1cccc(S(=O)(=O)N2CCCCC2)c1)c1ccc(Cl)nc1,0,nt,-7%,21µM*,11%,0%
COc1ccccc1N1CCN(C(=O)Cn2ncc3ccsc3c2=O)CC1,nt,nt,-5%,3%,nt,-1%
NC(c1ccccc1)c1cccnc1 (stereo not given),-1,3%,-2%,12%,2%,-1%
CCS(=O)(=O)c1ncc(Cl)c(C(=O)N(Cc2ccccc2)c2ccc(OC)cc2)n1,nt,nt,?,23µM*,nt,?
O=C(COc1ccc(Cl)cc1Cl)N/N=C/c1ccc[nH]1,-1,0%,?,9.2µM*,13%,9%
CC(=O)C1=CCC(c2cccc3ccccc23)N(S(=O)(=O)c2ccc(C)cc2)C1 (stereo not given),0,nt,nt,nt,nt,0%
Cc1nc2ccc(NC(=O)c3cccc(S(=O)(=O)N(C)c4ccccc4)c3)cc2s1,-2,-6%,?,21µM*,6%,-1%
COc1ccc(C)cc1NC(=O)C(OC(=O)CNC(=O)c1ccccc1)c1ccccc1 (stereo not given),nt,nt,-5%,-1%,nt,nt
COc1ccccc1C(=O)COC(=O)c1cnc(C)cn1,-3,-13%,-1%,3%,8%,0%
Cc1nc(NCc2ccco2)c2cn[nH]c2n1,-1,4%,-8%,23µM*,nt,26%
CC(C)(C)CN1CCN(Cc2nc(-c3ccc(F)cc3)cs2)CC1CCO (stereo not given),1,9%,-10%,21µM*,-3%,0%
Cc1ccc2[nH]c(=O)c3cc(C(=O)N(C)c4ccccc4C)sc3c2c1,-5,-1%,1%,-3%,-18%,-1%

# Screening data (PubChem BioAssay)
